# Data from PubChem BioAssay.
# Values joined by “and” are separate entries in the source; they are usually repeats but may differ in a detail not shown here. Identical values can stand only once. Some compounds were tested as several samples or in several runs, with calls that do not always agree. Active and inactive are the calls of the source.
# Tests used:
# [1] = small molecules captured by biotinylated probe aFSTL3 – biochemical, small-molecule microarray, fluorescence 635/667, stem cell growth factor project, primary screen (AID 1064); conditions: higher = more signal;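 further: measures binding of the biotinylated anti-FSTL3 antibody to printed compounds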
# [2] = binders from COS7 lysate, DM2A8 probe, primary screen, torsin A project, cell lysate, small-molecule microarray, fluorescence 635/667 (AID 1065); conditions: higher = more signal, COS7 lysate expressing mutant human TOR1A
# [3] = small molecules captured by biotinylated probe aFGF2 – biochemical, small-molecule microarray, fluorescence 635/667, stem cell growth factor project, primary screen (AID 1067); conditions: higher = more signal;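 further: measures binding of biotinylated aFGF2 protein to printed compounds on slides; z-score merges feature fluorescence and signal-to-noise across triplicate slides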
# [4] = small molecules captured by biotinylated probe aFGF10 – biochemical, small-molecule microarray, fluorescence 635/667, stem cell growth factor project, primary screen (AID 1071); conditions: higher = more signal;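 further: score merges 667 nm spot intensity and signal to noise from triplicate slides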
# [5] = biological target: Neurogenic locus notch homolog protein 2 (Homo sapiens) (UniProt Q04721); assay: small molecules binding Notch2 protein – biochemical, small-molecule microarray, 635 nm fluorescence, stem cell growth factors, primary screen (AID 1073); conditions: higher = more signal
# Sequence of Neurogenic locus notch homolog protein 2 (Homo sapiens) (Q04721 whole entry, looked up, canonical isoform): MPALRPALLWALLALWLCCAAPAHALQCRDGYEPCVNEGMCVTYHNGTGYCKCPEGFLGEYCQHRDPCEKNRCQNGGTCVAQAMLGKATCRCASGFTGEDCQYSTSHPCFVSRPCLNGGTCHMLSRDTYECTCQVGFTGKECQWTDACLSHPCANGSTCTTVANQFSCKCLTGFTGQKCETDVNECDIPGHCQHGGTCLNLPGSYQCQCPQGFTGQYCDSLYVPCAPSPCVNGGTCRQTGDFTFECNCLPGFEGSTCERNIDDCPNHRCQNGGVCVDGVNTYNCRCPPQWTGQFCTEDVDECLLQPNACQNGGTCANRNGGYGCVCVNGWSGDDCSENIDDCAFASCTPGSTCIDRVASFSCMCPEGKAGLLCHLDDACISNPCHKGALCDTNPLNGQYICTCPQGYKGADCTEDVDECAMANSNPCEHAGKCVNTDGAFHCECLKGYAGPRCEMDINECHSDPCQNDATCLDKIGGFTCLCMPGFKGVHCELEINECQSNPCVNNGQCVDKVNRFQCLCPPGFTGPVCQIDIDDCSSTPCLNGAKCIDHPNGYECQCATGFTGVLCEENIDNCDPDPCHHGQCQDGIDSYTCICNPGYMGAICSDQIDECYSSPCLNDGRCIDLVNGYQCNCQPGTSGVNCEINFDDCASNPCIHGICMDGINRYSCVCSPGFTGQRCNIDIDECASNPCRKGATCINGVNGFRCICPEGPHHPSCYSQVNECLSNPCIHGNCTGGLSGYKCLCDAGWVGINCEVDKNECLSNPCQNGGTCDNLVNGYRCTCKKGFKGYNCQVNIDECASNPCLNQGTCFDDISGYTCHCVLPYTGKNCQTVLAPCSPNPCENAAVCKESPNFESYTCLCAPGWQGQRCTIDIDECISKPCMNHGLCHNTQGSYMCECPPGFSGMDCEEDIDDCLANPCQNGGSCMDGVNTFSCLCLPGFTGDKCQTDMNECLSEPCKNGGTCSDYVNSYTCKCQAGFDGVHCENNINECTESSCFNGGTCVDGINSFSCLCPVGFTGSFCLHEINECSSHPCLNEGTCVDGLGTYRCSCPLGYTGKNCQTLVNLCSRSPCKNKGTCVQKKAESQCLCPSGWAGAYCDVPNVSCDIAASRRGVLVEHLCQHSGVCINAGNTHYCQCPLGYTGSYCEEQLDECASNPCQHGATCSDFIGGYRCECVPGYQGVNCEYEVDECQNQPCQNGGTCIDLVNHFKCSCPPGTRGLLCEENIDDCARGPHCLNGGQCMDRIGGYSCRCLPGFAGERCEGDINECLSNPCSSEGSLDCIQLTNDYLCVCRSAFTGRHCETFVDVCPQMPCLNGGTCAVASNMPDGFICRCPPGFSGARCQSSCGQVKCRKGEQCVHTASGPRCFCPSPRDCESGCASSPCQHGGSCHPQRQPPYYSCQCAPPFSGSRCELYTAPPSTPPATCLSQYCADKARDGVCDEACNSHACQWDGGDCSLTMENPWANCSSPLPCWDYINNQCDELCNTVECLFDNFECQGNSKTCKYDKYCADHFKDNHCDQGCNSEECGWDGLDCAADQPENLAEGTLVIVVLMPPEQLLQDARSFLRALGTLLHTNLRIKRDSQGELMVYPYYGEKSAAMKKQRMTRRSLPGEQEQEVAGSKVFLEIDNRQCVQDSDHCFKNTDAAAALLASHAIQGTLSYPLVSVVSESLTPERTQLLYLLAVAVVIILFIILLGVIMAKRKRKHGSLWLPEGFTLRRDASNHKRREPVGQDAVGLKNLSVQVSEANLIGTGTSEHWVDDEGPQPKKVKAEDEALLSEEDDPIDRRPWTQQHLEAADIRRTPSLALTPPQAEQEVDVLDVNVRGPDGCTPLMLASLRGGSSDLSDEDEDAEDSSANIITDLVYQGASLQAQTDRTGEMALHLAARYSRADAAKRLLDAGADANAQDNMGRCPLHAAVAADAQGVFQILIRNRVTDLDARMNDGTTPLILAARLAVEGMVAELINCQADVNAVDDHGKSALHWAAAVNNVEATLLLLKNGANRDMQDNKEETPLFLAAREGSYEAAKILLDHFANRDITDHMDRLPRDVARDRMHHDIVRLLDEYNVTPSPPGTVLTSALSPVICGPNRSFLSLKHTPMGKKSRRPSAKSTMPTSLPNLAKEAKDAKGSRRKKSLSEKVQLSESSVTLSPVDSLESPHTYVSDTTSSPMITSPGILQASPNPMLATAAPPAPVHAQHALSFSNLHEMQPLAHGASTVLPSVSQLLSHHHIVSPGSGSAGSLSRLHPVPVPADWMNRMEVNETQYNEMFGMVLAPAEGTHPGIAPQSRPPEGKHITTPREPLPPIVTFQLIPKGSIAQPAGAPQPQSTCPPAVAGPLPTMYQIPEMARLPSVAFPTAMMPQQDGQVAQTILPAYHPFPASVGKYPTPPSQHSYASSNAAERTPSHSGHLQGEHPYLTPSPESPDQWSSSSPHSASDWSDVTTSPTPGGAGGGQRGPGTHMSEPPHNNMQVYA
# [6] = biological target: Pro-neuregulin-1, membrane-bound isoform (Homo sapiens) (UniProt Q02297); assay: small molecules binding neuregulin-1 protein – biochemical, small-molecule microarray, fluorescence 635/667, psychiatric disease protein project, primary screen (AID 1075); conditions: NRG1 binding, 635 nm fluorescence, higher = more signal;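 further: score combines 667 nm spot fluorescence with signal to noise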
# Sequence of Pro-neuregulin-1, membrane-bound isoform (Homo sapiens) (Q02297 whole entry, looked up, the tested form may be a part, canonical isoform): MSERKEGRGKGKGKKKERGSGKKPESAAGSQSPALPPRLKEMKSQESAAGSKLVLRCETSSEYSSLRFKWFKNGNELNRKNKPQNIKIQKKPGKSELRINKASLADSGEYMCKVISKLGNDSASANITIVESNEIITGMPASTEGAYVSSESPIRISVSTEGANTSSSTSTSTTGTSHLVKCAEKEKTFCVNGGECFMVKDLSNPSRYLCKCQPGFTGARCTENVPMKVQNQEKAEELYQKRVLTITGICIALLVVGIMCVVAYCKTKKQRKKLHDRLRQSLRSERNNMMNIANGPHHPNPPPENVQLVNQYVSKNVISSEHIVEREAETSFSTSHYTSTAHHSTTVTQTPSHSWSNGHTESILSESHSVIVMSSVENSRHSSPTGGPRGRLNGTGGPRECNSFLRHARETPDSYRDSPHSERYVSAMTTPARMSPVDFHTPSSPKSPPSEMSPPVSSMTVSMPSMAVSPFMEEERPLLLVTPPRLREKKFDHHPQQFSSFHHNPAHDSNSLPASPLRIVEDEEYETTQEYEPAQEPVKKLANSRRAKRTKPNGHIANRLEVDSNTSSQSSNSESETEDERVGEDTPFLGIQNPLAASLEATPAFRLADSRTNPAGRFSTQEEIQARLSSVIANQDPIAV
# [7] = system: Neuregulin-1 EGF-like domain; assay: small molecules binding NRG1 EGF domain – biochemical, small-molecule microarray, 635 nm fluorescence, primary screen (AID 1081); conditions: higher = more signal;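 further: binding of the protein to compounds printed on small-molecule microarray slides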
# [8] = FRG1 expression reporter modulators in myotubes – cell-based, C2C12 myotubes, firefly/Renilla luciferase, luminescence, FRG1 inhibition for FSHD, primary screen (AID 1084); conditions: FRG1 promoter luciferase, higher = more signal, called active from +8 up or from −8 down
# [9] = small molecules captured by biotinylated probe aFST – biochemical, small-molecule microarray, fluorescence 635/667, stem cell growth factor project, primary screen (AID 1086); conditions: higher = more signal;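 further: score merges 667 nm fluorescence with signal-to-noise of each printed compound spot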
# [10] = binders of probe aHhip on microarray, primary screen, stem cell growth factor project, biochemical, small-molecule microarray, fluorescence 635/667 (AID 1087); conditions: higher = more signal;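 further: score merges spot fluorescence at 667nm with spot signal to noise ratio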
# [11] = system: PRMT1 (protein arginine N-methyltransferase 1); assay: small molecules binding arginine methyltransferase PRMT1 – biochemical, small-molecule microarray, 635 nm fluorescence, primary screen (AID 1088); conditions: higher = more signal;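 further: binding of Prmt1 protein to compounds spotted on small-molecule microarray slides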
# [12] = growth effects on S. cerevisiae YJM789 – YJM789 clinical isolate, OD600, 24 h, basal, primary screen (AID 1089); conditions: higher = more signal, called active from +8 up or from −8 down;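 further: growth of clinical yeast isolate S. cerevisiae YJM 789 seeded 1000 cells per well; test concentration not given here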
# [13] = S. pombe growth modifiers, basal conditions – strain 972, OD600, 24 h, no modulator, primary screen (AID 1090);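 further: basal condition with compound alone and no growth modifier present; test concentration not given here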; conditions: S. pombe 972 growth, higher = more signal, called active from +8 up or from −8 down
# [14] = budding yeast growth modifiers under rapamycin – strain BY4716, OD600, 96 h, primary screen (AID 1091); further: test concentration not given here; conditions: S. cerevisiae BY4716 + rapamycin, higher = more signal, called active from +8 up or from −8 down
# [15] = biological target: Torsin-1A-interacting protein 2 (Homo sapiens) (UniProt Q8NFQ8); assay: small molecules binding lysate-expressed LULL1 – cell lysate, human LULL1 lysate, 635/667 nm fluorescence, primary screen (AID 1092); conditions: small-molecule microarray, hLULL1 lysate binding, 635 nm fluorescence; higher = more signal;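 further: probe is lysate of COS7 cells overexpressing human LULL1; score merges per-feature 667 nm fluorescence with signal-to-noise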
# Sequence of Torsin-1A-interacting protein 2 (Homo sapiens) (Q8NFQ8 whole entry, looked up): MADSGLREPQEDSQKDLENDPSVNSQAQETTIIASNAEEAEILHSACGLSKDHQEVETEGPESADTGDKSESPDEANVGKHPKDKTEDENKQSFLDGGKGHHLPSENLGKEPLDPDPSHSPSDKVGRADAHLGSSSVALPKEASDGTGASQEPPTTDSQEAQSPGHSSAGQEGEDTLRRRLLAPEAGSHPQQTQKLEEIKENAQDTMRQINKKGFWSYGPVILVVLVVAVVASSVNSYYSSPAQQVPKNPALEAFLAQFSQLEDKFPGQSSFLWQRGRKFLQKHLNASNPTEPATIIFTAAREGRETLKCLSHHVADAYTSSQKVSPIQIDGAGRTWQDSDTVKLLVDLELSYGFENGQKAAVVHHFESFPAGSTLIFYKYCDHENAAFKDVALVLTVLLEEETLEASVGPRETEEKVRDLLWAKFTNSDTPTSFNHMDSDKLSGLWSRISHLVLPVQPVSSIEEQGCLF
# [16] = optical density change of DRC41 E. coli – strain DRC41, OD650, 24 h, E. coli filamentation project, primary screen (AID 1093);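 further: MC1000 strain lacking acrAB efflux and sulA so SOS filamentation is blocked; test concentration not given here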; conditions: E. coli DRC41 growth, higher = more signal, called active from +8 up or from −8 down
# [17] = probe aLefty2 binding to arrayed compounds – biochemical, biotinylated probe, 635/667 nm fluorescence, primary screen (AID 1094); conditions: small-molecule microarray, higher = more signal;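 further: score merges spot fluorescence near 667 nm with spot signal-to-noise ratio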
# [18] = system: Noggin (protein binding on small-molecule microarray); assay: small molecules binding Noggin protein – biochemical, 635/667 nm fluorescence, primary screen (AID 1095); conditions: 635 nm fluorescence, higher = more signal;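 further: score merges 667 nm feature fluorescence with signal to noise over triplicate slides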
# [19] = biological target: Neurogenic locus notch homolog protein 3 (Homo sapiens) (UniProt Q9UM47); assay: small molecules binding NOTCH3 protein – biochemical, 635/667 nm fluorescence, primary screen (AID 1096); conditions: small-molecule microarray, 635 nm fluorescence, higher = more signal
# [20] = probe aEGFR binding to arrayed compounds – biochemical, biotinylated probe, 635/667 nm fluorescence, primary screen (AID 1097); conditions: small-molecule microarray, higher = more signal;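 further: probe is a biotinylated anti-EGFR antibody binding compounds printed on slides; score combines fluorescence near 667 nm and signal to noise of each spot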
SMILES,composite z-score [1],composite z-score [2],composite z-score [3],composite z-score [4],composite z-score [5],composite z-score [6],composite z-score [7],z-score [8],composite z-score [9],composite z-score [10],composite z-score [11],z-score [12],z-score [13],z-score [14],composite z-score [15],z-score [16],composite z-score [17],composite z-score [18],composite z-score [19],composite z-score [20]
C=CCN(C(=O)C(c1cccs1)N(C(=O)/C=C\C(=O)O)C(C)(C)CO)c1ccc(OC)cc1 (stereo not given),0.865 and 0.636,-0.709 and 0.408,-0.204 and -0.158,-1.37 and -0.882,-0.907 and -1.48,1.46 and 1.42,1.36 and 0.431,-0.447 (inactive) and 1.44 (inactive),-0.337 and -0.451,-0.482 and -0.0645,-0.771 and -0.469,-2.87 (inactive) and -2.15 (inactive),-2.09 (inactive) and -2.05 (inactive),-2.57 (inactive) and -1.07 (inactive),2.03 and -0.628,3.5 (inactive) and 2.82 (inactive),0.388 and -0.0519,-1.23 and -1.8,-1.37 and -0.484,-0.24 and -0.151
COC(=O)[C@H](C)NC(=O)CCC1CC(OC(=O)NCCc2ccc(F)cc2)CC2(CCCC(COC(=O)NCCCN3CCCC3=O)O2)O1 (stereo not given in full),-0.78,0.267,-0.0358,0.404,1.25,0.623,1.2,0.434 (inactive),0.367,0.0373,1.55,-0.432 (inactive),0.899 (inactive),0.849 (inactive),1.64,-0.681 (inactive),-0.168,0.727,1.03,-0.0505
C=CCN(Cc1ccccc1)C(=O)C1N(c2c(Cl)cccc2CO)C(=O)C2C(C(=O)O)C3C=CC21O3 (stereo not given),1.77 and 1.95,-1.28 and -0.799,-0.176 and -0.166,-1.74 and -0.702,-2.4 and -2.37,-1.18 and -0.797,-0.822 and -0.464,-1.05 (inactive) and 1.16 (inactive),-0.877 and -0.563,-0.418 and -0.137,-1.44 and -1.17,-3.28 (inactive) and 1.06 (inactive),-0.875 (inactive) and -0.0197 (inactive),-1.39 (inactive) and 0.236 (inactive),-1.2 and -1.34,3.06 (inactive) and 1.29 (inactive),-0.114 and 0.0686,-2.68 and -3.18,-2.25 and -1.57,-0.21 and -0.395
C=CCN(C(=O)C(c1cccs1)N(C(=O)/C=C\C(=O)O)c1ccc(CCO)cc1)c1ccc(OC)cc1 (stereo not given),0.862 and 1.92,-0.812 and -1.02,-0.236 and -0.312,-1.73 and -1.74,-1.21 and -2.49,0.017 and -1.66,0.877 and -1.46,0.253 (inactive) and 0.243 (inactive),-0.889 and -1.13,-0.134 and -0.204,-1.26 and -1.84,-0.755 (inactive) and 0.13 (inactive),-0.548 (inactive) and -0.894 (inactive),-0.929 (inactive) and -0.544 (inactive),-0.879 and -1.32,1.92 (inactive) and 0.715 (inactive),-0.0446 and -0.0463,-1.86 and -2.24,-0.314 and -1.78,-0.231 and -0.348
Cc1ccc(S(=O)(=O)N[C@H]2COC(=O)[C@@H](Cc3ccccc3)NC(=O)[C@@H](C)COC(=O)CC=C[C@@H]2C)cc1,-0.547 and -0.267,0.811 and 0.656,-0.177 and -0.145,0.0514 and 0.209,-0.311 and 0.0627,-0.355 and -0.215,-0.721 and 0.219,1.23 (inactive) and 1.04 (inactive),-0.169 and -0.0364,-0.429 and -0.0994,-0.0829 and 1.56,-0.248 (inactive) and -0.666 (inactive),0.209 (inactive) and 0.195 (inactive),-0.342 (inactive) and -0.348 (inactive),-0.872 and 0.969,0.205 (inactive) and 0.134 (inactive),-0.212 and -0.0726,0.3 and 0.541,-0.587 and 0.629,-0.0952 and -0.0661
CCOC(=O)[C@@H]1CC=C2CC1C(=O)N1CCC[C@@H]1[C@H]2O[Si](C)(C)C(C)(C)C (stereo not given in full),-0.116 and -0.386,-0.323 and -0.427,-0.157 and -0.282,-0.833 and -1.22,-1.16 and -1.46,-0.653 and -0.709,-1.69 and -0.727,0.678 (inactive) and -1.08 (inactive),-0.0907 and -1.25,-0.0994 and -0.252,-0.884 and -1.29,-0.541 (inactive) and -2.68 (inactive),-1.43 (inactive) and -19.5 (active),0.119 (inactive) and -1.52 (inactive),-0.664 and -0.302,-0.988 (inactive) and -0.253 (inactive),-0.0807 and -0.347,-0.462 and -0.414,-0.529 and -2.04,-0.218 and -0.273
COC(=O)C1=C2N(Cc3ccccc3)C(C)=C(C(=O)OC)[C@@H](c3ccccc3)N2C(=O)[C@](O)(C(=O)OC)C1,-0.416 and -0.485,0.969 and 0.932,-0.166 and -0.0477,0.0291 and 0.291,1.12 and 0.305,0.598 and -0.247,1.09 and -0.265,-0.0085 (inactive) and 0.0331 (inactive),0.084 and 0.0516,0.065 and -0.0237,0.691 and 0.144,-0.149 (inactive) and -0.0628 (inactive),-0.925 (inactive) and -0.134 (inactive),-1.34 (inactive) and -0.299 (inactive),1.8 and -0.466,0.788 (inactive) and -0.0132 (inactive),-0.142 and -0.235,1.14 and 0.796,0.81 and 0.263,-0.142 and -0.133
